The text below walks through data of PubChem BioAssay.

The nature of assay [1]: antimalarial activity against Dd2 strain (AID 2302;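 active means growth inhibition above 50% at the single 2 µM test dose, taken to imply half-maximal potency below 2 µM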;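 further: 0% = DMSO untreated growth and 100% = chloroquine plus artemisinin killed control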). Conditions: P. falciparum Dd2 in RBCs, LDH growth readout, 72 h; at 2 µM; active compounds read high.
Assay [2] can be described thus: human hepatoma cell viability loss – ATP luminescence, cytotoxicity control for P. falciparum antimalarial project, primary screen (AID 2303;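 active means inhibition above 50%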;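 further: 0% = DMSO wells and 100% = digitonin-killed cells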). Particulars: HepG2 viability, 24-48 h, at 10 µM, active compounds read high.
Assay [3] has as its target L-lactate dehydrogenase (Plasmodium falciparum (isolate CDC / Honduras)) (UniProt Q27743). Description: PfLDH activity inhibition – cell lysate, 3D7 strain, counter-screen for P. falciparum growth inhibition project (AID 2304).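 Further: 0% = vehicle and 100% = reference inhibitor.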 Particulars: P. falciparum 3D7 crude extract, LDH APAD/NBT absorbance; at 2 µM; active compounds read high. In general terms: The purpose of a counterscreen is to sort out artefacts and off-target activity.

Assay [4] is described as follows: inhibition of 3D7 malaria parasite growth – strain 3D7 (AID 2306).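 Further: 0% = DMSO wells and 100% = chloroquine plus artemisinin control wells.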 Particulars: P. falciparum 3D7 erythrocytic growth, LDH absorbance, 72 h; at 2 µM; active compounds read high.
For assay [5], the target named is Calcium-dependent protein kinase 1 (Plasmodium falciparum (isolate 3D7)) (UniProt P62344). Briefly: PfCDPK1 kinase inhibitors, biochemical, TCAMS library (AID 1159585; cut-off not given, nearly all actives have IC50 up to about 0.98 µM;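 further: inhibitors leave more ATP so luminescence rises with inhibition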). Particulars: recombinant PfCDPK1, Kinase-Glo ATP depletion luminescence. (Kinase-Glo reads ATP consumption through a luciferase reaction.)
Calcium-dependent protein kinase 1 (Plasmodium falciparum (isolate 3D7)), sequence (P62344 whole entry, looked up): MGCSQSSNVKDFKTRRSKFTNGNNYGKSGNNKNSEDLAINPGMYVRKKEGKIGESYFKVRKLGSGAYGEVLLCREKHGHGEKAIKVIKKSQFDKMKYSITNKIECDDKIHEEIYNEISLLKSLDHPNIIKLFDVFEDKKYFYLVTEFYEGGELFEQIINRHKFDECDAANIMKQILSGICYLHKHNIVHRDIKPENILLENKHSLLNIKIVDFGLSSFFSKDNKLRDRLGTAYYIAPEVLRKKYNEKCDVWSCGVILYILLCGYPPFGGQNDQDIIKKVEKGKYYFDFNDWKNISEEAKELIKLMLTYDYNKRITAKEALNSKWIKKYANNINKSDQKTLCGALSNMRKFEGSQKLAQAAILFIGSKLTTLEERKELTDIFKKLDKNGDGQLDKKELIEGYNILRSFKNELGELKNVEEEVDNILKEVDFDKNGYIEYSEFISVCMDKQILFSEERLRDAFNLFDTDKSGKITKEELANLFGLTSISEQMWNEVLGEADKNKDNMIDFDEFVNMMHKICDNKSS
Assay [6] addresses Plasmodium falciparum protein kinase 6 (PK6, PF3D7_1337100) (UniProt Q8IDW1). Description: PfPK6 kinase inhibitors, biochemical, TCAMS library (AID 1159586). Particulars: recombinant PfPK6, Kinase-Glo ATP depletion luminescence.
Assay [7] deals with Protein kinase 7 (PK7), Plasmodium falciparum 3D7 (PF3D7_0213400) (UniProt Q7YTF7). Briefly: inhibition of Plasmodium PK7 catalytic activity – biochemical, TCAMS antimalarial set, Kinase-Glo luminescence (AID 1159587). Particulars: recombinant PfPK7, Kinase-Glo ATP depletion luminescence.
Protein kinase 7 (PK7), Plasmodium falciparum 3D7 (PF3D7_0213400), sequence (Q7YTF7 1-343): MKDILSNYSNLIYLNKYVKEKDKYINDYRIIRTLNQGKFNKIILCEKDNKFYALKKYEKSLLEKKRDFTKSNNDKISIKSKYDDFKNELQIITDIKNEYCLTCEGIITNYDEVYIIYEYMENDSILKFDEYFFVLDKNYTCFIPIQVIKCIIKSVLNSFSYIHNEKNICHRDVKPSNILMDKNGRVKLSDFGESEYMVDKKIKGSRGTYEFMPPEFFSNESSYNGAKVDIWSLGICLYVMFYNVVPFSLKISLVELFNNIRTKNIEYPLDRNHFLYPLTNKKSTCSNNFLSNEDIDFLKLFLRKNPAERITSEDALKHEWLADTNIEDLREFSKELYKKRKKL
Assay [8] concerns the target Calcium-dependent protein kinase 4 (Plasmodium falciparum (isolate 3D7)) (UniProt Q8IBS5). Description: PfCDPK4 kinase inhibitors, biochemical, TCAMS library (AID 1159588; cut-off not given, nearly all actives have IC50 up to about 0.91 µM). Conditions: recombinant PfCDPK4, Kinase-Glo ATP depletion luminescence.

A number with no mark means an inactive call. For some of these results: Entries with a potency or affinity are not part of this list. Calls of active or inactive are those of the source. Unless noted, how the calls were made is not given here.

L-lactate dehydrogenase (Plasmodium falciparum (isolate CDC / Honduras)), sequence (Q27743 whole entry, looked up): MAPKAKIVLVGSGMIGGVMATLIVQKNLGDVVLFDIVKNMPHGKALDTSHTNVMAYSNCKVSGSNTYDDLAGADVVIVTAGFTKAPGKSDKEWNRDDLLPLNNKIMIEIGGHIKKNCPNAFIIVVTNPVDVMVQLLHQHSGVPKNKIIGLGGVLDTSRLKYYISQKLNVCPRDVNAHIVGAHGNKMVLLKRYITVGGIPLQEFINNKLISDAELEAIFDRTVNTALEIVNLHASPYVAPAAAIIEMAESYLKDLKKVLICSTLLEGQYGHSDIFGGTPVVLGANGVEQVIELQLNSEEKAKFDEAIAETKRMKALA
Calcium-dependent protein kinase 4 (Plasmodium falciparum (isolate 3D7)), sequence (Q8IBS5 whole entry, looked up): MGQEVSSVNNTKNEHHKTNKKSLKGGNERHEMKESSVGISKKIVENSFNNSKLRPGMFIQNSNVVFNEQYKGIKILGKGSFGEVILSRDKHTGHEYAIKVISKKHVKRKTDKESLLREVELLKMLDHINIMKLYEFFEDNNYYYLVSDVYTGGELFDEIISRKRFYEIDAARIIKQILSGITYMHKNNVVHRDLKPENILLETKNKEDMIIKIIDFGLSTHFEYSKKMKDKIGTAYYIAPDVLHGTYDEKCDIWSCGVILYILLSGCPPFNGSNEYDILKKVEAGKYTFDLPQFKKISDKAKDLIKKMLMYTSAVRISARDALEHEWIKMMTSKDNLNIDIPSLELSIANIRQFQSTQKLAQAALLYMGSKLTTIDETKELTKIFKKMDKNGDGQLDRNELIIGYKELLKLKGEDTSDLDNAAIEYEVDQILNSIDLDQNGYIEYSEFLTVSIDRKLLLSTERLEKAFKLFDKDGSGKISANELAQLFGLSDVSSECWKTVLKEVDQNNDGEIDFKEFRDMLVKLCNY
Plasmodium falciparum protein kinase 6 (PK6, PF3D7_1337100), sequence (Q8IDW1 1-305): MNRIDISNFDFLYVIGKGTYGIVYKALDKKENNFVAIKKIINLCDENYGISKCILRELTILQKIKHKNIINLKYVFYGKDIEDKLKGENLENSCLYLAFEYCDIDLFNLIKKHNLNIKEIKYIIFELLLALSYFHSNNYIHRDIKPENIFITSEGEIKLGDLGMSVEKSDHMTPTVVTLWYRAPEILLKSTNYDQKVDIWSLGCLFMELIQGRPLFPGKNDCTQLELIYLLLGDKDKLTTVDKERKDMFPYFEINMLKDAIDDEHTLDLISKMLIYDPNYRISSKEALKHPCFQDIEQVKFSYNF

With `CC(C)c1ccc(NC(=O)NC2CCN(CCCCCN(C)C(=O)/C=C/c3ccc(Cl)c(Cl)c3)C2)cc1` (stereo not given), the growth inhibition in assay [1] is 3%; in assay [4], 99% (active). In addition, the results for the inhibition in assay [2] and in assay [3] were 28% and -2%, respectively. Also, the outcome in assay [5], in assay [6], in assay [7] and in assay [8] was inactive.
For the compound `CC(CN1CCN(C)CC1)C(=O)Nc1ccc(-c2ccc(-c3nc4ccc(C(F)(F)F)cc4[nH]3)cc2)cc1` (stereo not given), the growth inhibition in assay [1] was 100% (active); in assay [4] it was 101% (active). Besides, the inhibition (commonly the drop in the measured response relative to a control, in per cent) in assay [2] was 19%; in assay [3], -8%. The result in assay [5], in assay [6], in assay [7] and in assay [8] was inactive.
`O=C(Nc1ccc(OC2CCN(Cc3ccsc3)CC2)c(Cl)c1)c1cccs1`: the growth inhibition in assay [1] is 93% (active); in assay [4] it was 94% (active). Besides, the inhibition in assay [2] is 16%; in assay [3] it was 1%. Also, the outcome in assay [5], in assay [6], in assay [7] and in assay [8] was inactive.
On to `Fc1cccc(Nc2nc(NCCc3ccc(Cl)cc3)nc(Nc3cccc(F)c3)n2)c1`, for which the growth inhibition was 30% in assay [1] and 93% (active) in assay [4]. Further, the figures for the inhibition in assay [2] and in assay [3] were -3% and 6%, respectively. Further, the result in assay [5], in assay [6], in assay [7] and in assay [8] was inactive.
On to `CN(C)CCCOc1ccccc1CN1CC[C@H](NC(=O)c2ccc(Cl)c(Cl)c2)C1`, for which the figures for the growth inhibition in assay [1] and in assay [4] were 54% (active) and 94% (active), respectively. The figures for the inhibition in assay [2] and in assay [3] were 42% and -3%, respectively. Besides, the outcome in assay [5], in assay [6], in assay [7] and in assay [8] was inactive.
For `O=C(Nc1cccc(CN2CCN(C(=O)c3cccc(F)c3)CC2)c1)c1ccco1`, the growth inhibition is 55% (active) in assay [1] and 88% (active) in assay [4]. In addition, the inhibition in assay [2] is 7%; in assay [3], 4%. For the same compound, the result in assay [5], in assay [6], in assay [7] and in assay [8] was inactive.
With `Cc1cc(NN=CC=Cc2ccccc2)c2cc(F)ccc2n1`, the growth inhibition in assay [1] is 36%; in assay [4], 101% (active). In addition, the results for the inhibition in assay [2] and in assay [3] were 8% and -2%, respectively. Also, the outcome in assay [5], in assay [6], in assay [7] and in assay [8] was inactive.
Consider `COc1ccc2c(NN=Cc3cccc(Cl)c3)cc(C)nc2c1`, for which the growth inhibition in assay [1] was 99% (active); in assay [4], 103% (active). Besides, the inhibition in assay [2] and in assay [3] was 3% in each case. The outcome in assay [5], in assay [6], in assay [7] and in assay [8] was inactive.
As to `COc1cc(F)c2ncc(Cl)c(CCN3CCC(NCc4ccc5c(c4)NC(=O)CO5)CC3)c2c1`, the growth inhibition in assay [1] was 79% (active); in assay [4] it was 95% (active). The inhibition in assay [2] is 32%; in assay [3] it was -2%. In addition, the result in assay [5], in assay [6], in assay [7] and in assay [8] was inactive.
On to `CN(C)S(=O)(=O)c1ccc(Nc2nc(NCCC3C=NC=N3)nc3cc[nH]c(=O)c23)cc1` (stereo not given), for which the results for the growth inhibition in assay [1] and in assay [4] were 63% (active) and 96% (active), respectively. For the same compound, the inhibition is 8% in assay [2] and 2% in assay [3]. The result in assay [5], in assay [6], in assay [7] and in assay [8] was inactive.
Consider `NC(=O)c1ccc(C(=O)Nc2cccc(-c3ccc(-c4nc5ccc(C(F)(F)F)cc5[nH]4)cc3)c2)cc1`, for which the growth inhibition in assay [1] is 31%; in assay [4] it was 100% (active). Moreover, the inhibition in assay [2] was 35%; in assay [3], -1%. The outcome in assay [5], in assay [6], in assay [7] and in assay [8] was inactive.
On to `CC(C)CNCc1cccc(-c2cccc(CN(CCN(C)C)C(=O)Nc3ccccc3)c2)c1`, for which the figures for the growth inhibition in assay [1] and in assay [4] were 62% (active) and 99% (active), respectively. Moreover, the inhibition was 34% in assay [2] and 4% in assay [3]. Besides, the result in assay [5], in assay [6], in assay [7] and in assay [8] was inactive.
On to `COc1cc(-c2nnc(SCC(=O)Nc3cc(C)on3)n2C)cc(OC)c1O`, for which the figures for the growth inhibition in assay [1] and in assay [4] were 2% and 89% (active), respectively. The inhibition is 2% in assay [2] and 5% in assay [3]. The result in assay [5], in assay [6], in assay [7] and in assay [8] was inactive.
Consider `Cc1ccc(Nc2nc(NN=Cc3cccc([N+](=O)[O-])c3)nc(Nc3ccccc3)n2)c(C)c1`, for which the growth inhibition in assay [1] is 97% (active); in assay [4], 91% (active). The inhibition was 9% in assay [2] and 4% in assay [3]. For the same compound, the outcome in assay [5], in assay [6], in assay [7] and in assay [8] was inactive.
As to `CC1(C)N=C(N)N=C(N)N1OCc1nc(N)nc(Nc2ccccc2)n1`, the results for the growth inhibition in assay [1] and in assay [4] were -4% and 98% (active), respectively. Besides, the inhibition in assay [2] was 3%; in assay [3], -2%. Also, the result in assay [5], in assay [6], in assay [7] and in assay [8] was inactive.
Take `COc1ccc(CC(=O)NC(CCN2CCC3(CCc4ccccc43)CC2)c2ccc(Cl)c(Cl)c2)cc1` (stereo not given): the growth inhibition in assay [1] was 75% (active); in assay [4] it was 90% (active). The inhibition in assay [2] is 28%; in assay [3], -1%. In addition, the outcome in assay [5], in assay [6], in assay [7] and in assay [8] was inactive.
With `Fc1ccc2nc(-c3cccc(-c4ccc(CNCCN5CCNCC5)cc4)c3)[nH]c2c1`, the growth inhibition was -3% in assay [1] and 90% (active) in assay [4]. In addition, the results for the inhibition in assay [2] and in assay [3] were 9% and -2%, respectively. In addition, the result in assay [5], in assay [6], in assay [7] and in assay [8] was inactive.
In the case of `O=S(=O)(NCCN1CCCC1)c1ccc(-c2ccc(CNC3Cc4ccccc4C3)cc2)s1`, the growth inhibition in assay [1] is 97% (active); in assay [4], 100% (active). Moreover, the figures for the inhibition in assay [2] and in assay [3] were 47% and -2%, respectively. Besides, the outcome in assay [5], in assay [6], in assay [7] and in assay [8] was inactive.
With `C=CCOC(=O)N1CCC(CNCc2cccc(-c3cccc(-c4nc5ccc(F)cc5[nH]4)c3)c2)C1` (stereo not given), the growth inhibition in assay [1] was 49%; in assay [4], 102% (active). Moreover, the inhibition in assay [2] is 20%; in assay [3], 0%. Further, the result in assay [5], in assay [6], in assay [7] and in assay [8] was inactive.
For `COc1ccc(-c2ccccc2CNC2Cc3ccccc3C2)cc1S(=O)(=O)NCCN1CCCC1`, the growth inhibition is 47% in assay [1] and 96% (active) in assay [4]. The inhibition is 18% in assay [2] and -3% in assay [3]. Moreover, the result in assay [5], in assay [6], in assay [7] and in assay [8] was inactive.
